153 variants from a collection of fitness landscapes (doi:10.1126/science.1257360) can be followed below.

The chains are these.
B1: PhoQ; a variant is named by its letters at X, in order, P23837 (parent)
chain: MKKLLRLFFPLSLRVRFLLATAAVVLVLSLAYGMVALIGYSVSFDKTTFRLLRGESNLFYTLAKWENNKLHVELPENIDKQSPTMTLIYDENGQLLWAQRDVPWLMKMIQPDWLKSNGFHEIEADVNDTSLLLSGDHSIQQQLQEVREDDDDAEMTHSVAVNVYPATSRMPKLTIVVVDTIPVELKSSYMVWSWFIYVLSANLLLVIPLLWVAAWWSLRPIEALAKEVRELEEHNRELLNPATTRELTSLVRNLNRLLKSERERYDKYRTTLTDLTHSLKTPLXXLQXXLRSLRSEKMSVSDAEPVMLEQISRISQQIGYYLHRASMRGGTLLSRELHPVAPLLDNLTSALNKVYQRKGVNISLDISPEISFVGEQNDFVEVMGNVLDNACKYCLEFVEISARQTDEHLYIVVEDDGPGIPLSKREVIFDRGQRVDTLRPGQGVGLAVAREITEQYEGKIVAGESMLGGARMEVIFGRQHSAPKDE

In all, about 140,000 sequences were measured (“enrichment ratio after two sorts for PhoP signalling”: median about 0, highest 2% from about 11 on). The entries come from a sample that favours the highest values as a whole. Where only a bound is given, the exact number is not on record here.

Variants of B1 are the subject of the test. Put plainly: enrichment ratio after two sorts for PhoP signalling (ratio (wild type AVST 3.29)); higher = more functional. To be noted: with PhoP (E. coli).
As for HAGM, the enrichment ratio is at most 0.25. The same measure for HMVE: at most 0.25. In the case of VFKE it was at most 0.25. In the case of HGRI it was at most 0.25. On to FPCA, for which the enrichment ratio was at most 0.25.

Turning to GKQD, the enrichment ratio is at most 0.25. In the case of NAHY it was at most 0.25. For the variant TAHY, the enrichment ratio was 27.1. In the case of TAPI it was at most 0.25; in that of AHHY, at most 0.25. The same measure for MAHY: 20.2; for KAHY: at most 0.25. The same measure for NMRM: at most 0.25; for AWCT: at most 0.25. For the variant RICT, the enrichment ratio was at most 0.25. The same measure for AICT: 18. The same measure for NICT: at most 0.25; for YACT: 0.253; for ANCT: 21.

As for AHCT, the enrichment ratio is at most 0.25.

Regarding KACT, the enrichment ratio was at most 0.25.

AQCT: the enrichment ratio is 20.8.

As for EQCT, the enrichment ratio is at most 0.25. In the case of SNCT it was 8.8; in that of AACT, 12.4; in that of ALFD, at most 0.25. In the case of SHFP it was 0.324; in that of WCTK, at most 0.25; in that of FYGE, at most 0.25. As to MNPG, the enrichment ratio is at most 0.25. In the case of FEMT it was 3.56; in that of ENFC, at most 0.25. In the case of SYCA it was at most 0.25; in that of EDSI, at most 0.25. In the case of SHNH it was 1.34.

For QHRH, the enrichment ratio was at most 0.25. In the case of NHNH it was at most 0.25. The same measure for QHGY: 8.42. For the variant QHRI, the enrichment ratio is at most 0.25. In the case of THNH, the enrichment ratio was 16.2.

Regarding QHNS, the enrichment ratio came to 5.2. In the case of QHNH it was 13.9; in that of QHNY, 27.5; in that of LVRE, at most 0.25. In the case of EGNA it was at most 0.25; in that of YTYL, at most 0.25. The same measure for TEWM: 73.1; for TEWA: 38.4; for TEWR: 6.71. Consider TERM, for which the enrichment ratio was at most 0.25. The same measure for TEWN: 9.81.

Turning to TEYL, the enrichment ratio stood at 13. In the case of TEWS it was 28.5; in that of KSWS, at most 0.25. Take TEWG: the enrichment ratio was found to be 3.3. In the case of NIYL it was at most 0.25; in that of TEGM, 4.56.

On to QHAH, for which the enrichment ratio is at most 0.25. The same measure for DNQP: at most 0.25; for LKHW: at most 0.25; for NWHW: at most 0.25. The same measure for WFMI: at most 0.25. The same measure for IWYG: at most 0.25; for WQRD: at most 0.25.

On to HEYK, for which the enrichment ratio is at most 0.25. In the case of RHGY it was at most 0.25; in that of MEWL, at most 0.25; in that of TERL, at most 0.25. The same measure for NEAM: at most 0.25. Turning to MEAM, the enrichment ratio came out at 9.82. In the case of KSWL it was at most 0.25. The same measure for TEWL: 21.7; for TEWD: 13; for KSWD: at most 0.25.

In the case of TEAM, the enrichment ratio worked out at 16.4. The same measure for QEWD: 4.99; for TEGL: 13.2; for TEEL: at most 0.25. Consider SQYM, for which the enrichment ratio is at most 0.25. In the case of VRMI it was at most 0.25.

QHIN: the enrichment ratio is at most 0.25. In the case of SFID it was at most 0.25; in that of DARD, at most 0.25.

Turning to RDIV, the enrichment ratio is at most 0.25. In the case of TEWF it was 22; in that of NYWF, at most 0.25.

For the variant QEWF, the enrichment ratio is at most 0.25.

As for RLCT, the enrichment ratio was at most 0.25. For the variant NKEG, the enrichment ratio was at most 0.25. The same measure for NQVI: at most 0.25. For AQVA, the enrichment ratio came to 14.1. The same measure for AQVK: at most 0.25. In the case of AIVI it was 13; in that of AQVE, 34.1.

Turning to AQHE, the enrichment ratio is at most 0.25.

VHVI: the enrichment ratio is at most 0.25. In the case of AQRA it was at most 0.25; in that of ICVI, at most 0.25.

As for ADVE, the enrichment ratio is at most 0.25. In the case of WIVI it was at most 0.25; in that of AQVI, 18.1; in that of DEDS, at most 0.25. Consider DGNR, for which the enrichment ratio is at most 0.25.

As for DLTS, the enrichment ratio was at most 0.25.

Consider PPKY, for which the enrichment ratio is at most 0.25. The same measure for ICPL: at most 0.25. The same measure for KKGI: at most 0.25; for DIWR: at most 0.25; for HNLR: at most 0.25. In the case of VLVI it was at most 0.25; in that of AQWG, at most 0.25; in that of AQVS, 14. With AKVE, the enrichment ratio is at most 0.25. For AQVC, the enrichment ratio was determined as 9.47. For AMVI, the enrichment ratio was 16.3.

Turning to AIVE, the enrichment ratio stood at 12.3. The same measure for RIVE: at most 0.25; for EQVS: at most 0.25; for NMVI: at most 0.25. In the case of AQVG it was 12. Consider KQVS, for which the enrichment ratio was at most 0.25.

As to DFYH, the enrichment ratio was at most 0.25.

As for PRHA, the enrichment ratio is at most 0.25. As for KVWY, the enrichment ratio is at most 0.25. The same measure for KKYK: at most 0.25. In the case of ETML it was at most 0.25; in that of RGLV, at most 0.25. The same measure for CFLV: at most 0.25.

Turning to TGLV, the enrichment ratio stood at 12.3.

For the variant VHLV, the enrichment ratio is at most 0.25. The same measure for APLV: at most 0.25; for VRLV: at most 0.25. In the case of AGLV it was 12.7; in that of VGLV, 12.3. The same measure for NGLV: 6.65; for SGLV: 17.9; for SGHK: at most 0.25. As for LWQD, the enrichment ratio is at most 0.25.

In the case of FDMF, the enrichment ratio was at most 0.25. In the case of VNQQ it was at most 0.25; in that of YCCF, at most 0.25. The same measure for NGGQ: at most 0.25; for MMPC: at most 0.25.

For LNWD, the enrichment ratio was at most 0.25. As to VQIE, the enrichment ratio was at most 0.25.

As for QIPP, the enrichment ratio was at most 0.25.

GGLV: the enrichment ratio amounted to 13.7.

Regarding MGLV, the enrichment ratio is 15.2. GYLV: the enrichment ratio was at most 0.25. The same measure for MGLA: 2.09; for MGLW: at most 0.25; for NILV: 0.722.

Turning to YFRP, the enrichment ratio was at most 0.25.
